Sampled rows, rich in hits. Any-hit rate of the full collection: about 3%.
TRPM1 prom inh: inhibitors of MITF-dependent TRPM1 promoter reporter, primary screen, cell-based, SK-MEL-5, single point, luciferase | SK-MEL-5 TRPM1 promoter luciferase, 24 h | inhibition, % at 12.5 µM | 330,000 compounds, 0.83% hits | AID 488899, 2010;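 active means mean inhibition across replicates of 60% or more, whatever share of single replicates reaches that level; inconclusive means some that reach 60%, reason not given; inactive means mean inhibition across replicates below 60%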
TROY NFkB inh: inhibitors of TROY-driven NF-kB signaling, primary screen, Q293 LMP1-TROYcd cells, NF-kB luciferase, uHTS; Q293 LMP1-TROYcd NF-kB luciferase reporter, 4 h; 360,000 compounds, 0.98% hits; inhibition, % at 10 µM;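 active means compounds whose plate-normalised and pattern-corrected inhibition of the luciferase reporter signal at the single screening dose is 50% or more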
LMP1 NFkB inh: EBV LMP1-driven NF-kappaB luciferase reporter inhibitors, primary screen, cell-based, luminescence, single point; LMP1-induced NF-kappaB luciferase reporter cells; inhibition, % at 12.5 µM; 350,000 compounds, 0.69% hits; AID 504558, 2011; in the data active means inhibition above about 41%; inconclusive means no clear call, values can overlap the other calls
LGR2 inh: inhibitors of bursicon-induced LGR2 CRE-luciferase signal, primary screen, cell-based, HEK293, CRE-luciferase reporter, bursicon stimulation; AID 720647, 2013; bursicon-stimulated, 4 h; inhibition, % at 9.99 µM; 380,000 compounds, 0.35% hits; Drosophila bursicon receptor LGR2 (rickets);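 active means drop in luminescence signal, shown as inhibition above about 50% in the replicate tests, limit read from the data, passing the limit was not always enough; inconclusive means probably only some replicates passing the limit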;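 further: agonist challenge used bursicon conditioned medium at about half maximal strength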
TWEAK-Fn14 inh: inhibitors of TWEAK-Fn14 signaling, primary screen, luciferase reporter cells, uHTS | TWEAK-stimulated Fn14 reporter cells, luciferase luminescence, 8 h | inhibition, % at 10 µM | 360,000 compounds, 2% hits | AID 1159606, 2016; in the data active means inhibition above about 50%
MITF act: activators of MITF-driven TRPM1 promoter reporter, primary screen, cell-based, SK-MEL-5, luciferase, single point; SK-MEL-5 TRPM1-promoter luciferase, 24 h; % of positive control, neutral wells = 0; activation, % at 12.5 µM; 300,000 compounds, 0.75% hits; AID 588334, 2011;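 active means mean activation of at least 80% with every replicate also reaching 80%; inconclusive means mean reaches 80% but some replicate falls short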
Numbers stand for hits; n = inactive; u = inconclusive; x = not tested or not shown.

SMILES	TRPM1 prom inh	TROY NFkB inh	LMP1 NFkB inh	LGR2 inh	TWEAK-Fn14 inh	MITF act
O=C(N/N=C/c1ccc(C(F)(F)F)cc1)c1ccc(O)cc1	n	n	n	n	n	n
CCC(=O)N/C(N)=N/c1nc2ccccc2o1	n	n	n	n	n	u
COc1ccc(COc2cccnc2N)cc1	n	n	n	x	n	n
COc1ccc2c(c1OC)C(=O)O[C@@H]2[C@H]1c2c(cc3c(c2OC)OCO3)CCN1C	n	n	n	n	n	n
COc1ccc2c3c([nH]c2c1)[C@@H](CO)N(C(=O)c1ccc(F)cc1)CC31CN(C(=O)CC2CC2)C1	x	x	x	n	x	x
O=C(C[C@H]1C=C[C@H](NS(=O)(=O)c2cccc(F)c2)[C@H](CO)O1)NCc1ccc2c(c1)OCO2	x	x	x	n	x	x
CCOC(=O)c1c(NC(=O)c2ccccc2N(C)S(=O)(=O)c2ccccc2)sc2c1CCCC2	n	n	n	x	n	n
C/C(=N\Nc1ccc([N+](=O)[O-])cc1)c1ccc(O)cc1	n	n	n	n	n	n
COc1ccccc1CNS(=O)(=O)c1ccc(-c2cnc(C3CC3)o2)cc1	n	n	45	n	n	n
CCOc1ccc(Nc2nc3ccccc3n3cnnc23)cc1	n	n	n	n	87	n
CN1CCN(CCCNC(=O)c2ccc(/C=C3/Sc4ccccc4N(Cc4cccc(Cl)c4)C3=O)cc2)CC1	n	51.8	n	u	n	n
O=C(COC(=O)Cc1ccccc1F)Nc1ccc2c(c1)OCO2	n	n	n	n	n	n
CS(=O)(=O)c1ccc(C(=O)OCC(=O)NC(=O)C2COc3ccccc3O2)cc1[N+](=O)[O-] (stereo not given)	n	n	n	n	55	n
Cc1nc(Nc2ccccc2)sc1-c1ccccc1	n	n	n	n	n	n
O=C(CCN1C(=O)c2ccccc2C1=O)Nc1ccc(-c2nc3ccccc3o2)cc1	n	n	n	x	n	n
N=c1c2c(-c3ccccc3)c(-c3ccccc3)n(Cc3ccco3)c2ncn1Cc1ccco1	66	x	n	x	n	n
O=C(Nc1ccc(Cl)cc1)N[C@H]1CC[C@@H](CCNC(=O)c2ccccc2F)O[C@@H]1CO	x	x	x	n	x	x
COc1ccc(-c2cc(=O)oc3cc(OC(=O)C4CCCCC4)c(Cl)cc23)cc1	n	58	n	n	84	n
O=C(/C=C/c1cn(-c2ccccc2)nc1-c1cccnc1)c1ccco1	n	n	n	n	80	n
CNc1nc(-c2ccc([N+](=O)[O-])cc2)cs1	n	n	n	x	n	90
COc1ccc(C2CC(=O)C(c3ccc(Br)cc3)=CN2Cc2ccccc2)cc1 (stereo not given)	x	x	x	n	x	x
O=C(C(=Cc1ccc(F)cc1)c1ccccc1)c1ccc(O)cc1	n	n	n	n	n	n
CC(=O)C1=C(O)C(=Cc2ccccc2)OC1=O	x	n	n	n	n	x
CCN(CC)c1ccc(/C=C2/C(=O)ON=C2C)cc1	n	n	n	n	n	n
COc1ccc2nc(NC(=O)CN3CCN(C)CC3)sc2c1	n	54.3	n	x	n	n
SMILES	TRPM1 prom inh	TROY NFkB inh	LMP1 NFkB inh	LGR2 inh	TWEAK-Fn14 inh	MITF act
COc1ccc(NC(=O)Nc2ccc3c(c2)C(=O)N([C@@H](C)CO)C[C@@H](C)[C@H](CN(C)C(=O)Nc2ccc(C(F)(F)F)cc2)OCCCC[C@H](C)O3)cc1	x	x	x	n	x	x
O=C1/C(=C/c2ccco2)SC(=S)N1C1CCS(=O)(=O)C1 (stereo not given)	n	n	n	55	n	n
CS(=O)(=O)Nc1ccc(S(=O)(=O)N2CCCC2)cc1	n	n	n	n	n	n
C[C@H](CO)N1C[C@H](C)[C@@H](CN(C)C(=O)C2CC2)Oc2cc(Br)ccc2S1(=O)=O	x	x	x	n	x	x
O=C(c1cc(C2CC2)nc2ccccc12)N1N=C(C(F)F)CC1(O)C(F)F (stereo not given)	n	n	n	x	81	n
Cc1sc2nc3c4ccccc4c(NCc4ccco4)nn3c(=O)c2c1C	n	n	n	x	64	85
COc1ccc(-c2csc(-c3ccccc3)n2)c(OC)c1	n	n	n	n	56	86
COc1ccc2c3c(n(C)c2c1)[C@H](CO)N(C(=O)c1ccc(F)cc1)CC31CCN(CC2CCOCC2)CC1	x	x	x	n	x	x
CCOC(=O)c1c(C)c2c(=O)[nH]cnc2n1-c1ccccc1	n	n	n	n	63	n
Cc1ccc(C(=O)Nc2nnc(SCC(=O)N3CCCc4ccccc43)s2)cc1	n	n	51	x	55	n
Cc1c(N=Cc2nc3ccccc3[nH]2)c(=O)n(-c2ccccc2)n1C	n	n	n	x	n	n
CN1CCN(C(=O)C[C@@H]2CC[C@H]3[C@@H](COC[C@@H](O)CN3Cc3ccc4c(c3)OCO4)O2)CC1	x	x	x	n	x	x
COc1ccc(NC(=O)COC(=O)Cc2c[nH]c3ccccc23)cc1OC	n	n	70	n	n	n
CO[C@@H]1CN(C)C(=O)c2ccc(NC(=O)c3cnccn3)cc2OC[C@H](C)N(C)C[C@H]1C	x	x	x	n	x	x
Oc1c(Cl)cc(Cl)cc1/C=N/Nc1ncc(Br)cn1	66	n	u	n	n	n
Cc1cccc(OCC(=O)Nc2cccc(O)c2)c1	n	n	n	x	n	x
O=C(NNc1c2ccccc2nc2ccccc12)c1ccccc1O	n	54	n	n	n	n
CN(C)c1ccc(C(=S)Nc2ccccc2)cc1	n	82	n	x	95	n
CN(C)CCCNc1nc2sc3c(c2c(=O)n1CCc1ccccc1)CCCCC3	65	n	n	x	n	n
Cc1sc(NC(=O)c2ccco2)nc1-c1ccccc1	n	n	n	x	n	96.4
COc1ccc(-c2cc(=O)oc3c(C)c(O)ccc23)cc1	n	61	n	n	72	n
CN(C)CCCNC(=O)C[C@@H]1CC[C@@H]2[C@@H](COc3ccc(NC(=O)c4ccccc4F)cc3C(=O)N2C)O1	x	x	x	n	x	x
C[C@@H]1CN([C@H](C)CO)S(=O)(=O)c2ccc(/C=C/c3ccccc3)cc2O[C@H]1CN(C)C(=O)NC1CCCC1	x	x	x	n	x	x
O=C(O)CSCC(=O)Nc1ccc(C2CCCCC2)cc1	74	83	58	n	92	n
